The record followed here is PubChem BioAssay (NCI).

Some test systems named below: HCT-15 colon; HT29 colon; SNB-75 CNS; SNB-19 CNS; U251 CNS; SK-MEL-5 melanoma; UACC-62 melanoma; LOX IMVI melanoma; SK-MEL-28 melanoma; SK-MEL-2 melanoma; EKVX NSCLC; SN12C renal; UO-31 renal; TK-10 renal; ACHN renal; CAKI-1 renal; A498 renal; CCRF-CEM leukemia; MOLT-4 leukemia; PC-3 prostate.
Common to all, as to experiment: NCI-60 one-dose screen, 48 h (100 = growth as untreated, 0 = no growth, -100 = all killed)
What all share (details): 10 µM unless noted

The structures appear in SMILES notation. The panel holds about 83,000 compounds, 20% with a hit somewhere; the sample as a whole holds those more often.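 The endpoint reported here, percent growth, reads 100 for growth as untreated, 0 for no net growth and -100 for all cells dead.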 Unmarked numbers belong to inactive results. Calls of active or inactive are those of the source. Rule for the calls: active = growth percent below 10; inactive = the rest.

For `O=C1/C(=C/c2cn(-c3ccccc3)nc2-c2ccccc2)SC(=S)N1c1ccc(Cl)cc1`, the growth in the assay with HCT-15 colon is 73%; with HT29 colon it was 99.1%; in the assay on SNB-75 CNS, 90.4%; in the assay with SNB-19 CNS, 71.9%; with U251 CNS, 57.2%; in the assay with SK-MEL-5 melanoma it was 78.5%. Besides, the growth is 57.5% in the assay with UACC-62 melanoma; 63.3% with LOX IMVI melanoma; 73.5% in the assay on SK-MEL-28 melanoma; 97.4% with SK-MEL-2 melanoma; 81.9% in the assay with EKVX NSCLC; 69.2% in the assay on SN12C renal. Besides, the growth with UO-31 renal is 65.7%; in the assay on TK-10 renal, 91.8%; in the assay with ACHN renal it was 81.9%; with CAKI-1 renal, 75.2%; in the assay with A498 renal, 67%; with CCRF-CEM leukemia, 54%. The growth in the assay on MOLT-4 leukemia was 74.7%.

`Cc1ccc(C(=O)Nc2nc3c(s2)CN(Cc2ccccc2)CC3)cn1`: the growth in the assay on HCT-15 colon is 49.5%; in the assay with HT29 colon, 59.1%; with SNB-75 CNS, 66.9%; in the assay with SNB-19 CNS, 92.3%; in the assay on U251 CNS, 92.9%; with SK-MEL-5 melanoma, 79.3%. In addition, the growth was 74.5% in the assay with UACC-62 melanoma; 87% in the assay on LOX IMVI melanoma; 94.3% in the assay with SK-MEL-28 melanoma; 93% in the assay on SK-MEL-2 melanoma; 90.4% in the assay with EKVX NSCLC; 89.7% with SN12C renal. The growth in the assay with UO-31 renal is 80.5%; in the assay on TK-10 renal, 89.4%; in the assay with ACHN renal it was 100%; in the assay on CAKI-1 renal, 65.2%; in the assay with A498 renal, 89.9%; in the assay on MOLT-4 leukemia, 95.6%.

Take `C=C1CCC2C3(C)COC(c4ccc(NC(C)=O)cc4)OC3CCC2(C)C1C/C=C1/C(=O)OCC1O` (stereo not given): the growth with HCT-15 colon was 63.3%; in the assay with HT29 colon, 52.2%; in the assay with SNB-75 CNS, 63.9%; in the assay on SNB-19 CNS, 83.6%; in the assay with U251 CNS, 54.7%; in the assay with SK-MEL-5 melanoma, 29%. The growth with UACC-62 melanoma was 81%; in the assay with LOX IMVI melanoma it was 55.4%; with SK-MEL-28 melanoma, 88.6%; with SK-MEL-2 melanoma, 84.4%; with EKVX NSCLC it was 39.6%; with SN12C renal, 91.6%. Further, the growth with UO-31 renal is 68.3%; with TK-10 renal, 75.3%; in the assay on ACHN renal it was 65.8%; in the assay with CAKI-1 renal, 87.7%; in the assay with A498 renal, 57%; in the assay on CCRF-CEM leukemia, 27.3%. The growth in the assay with MOLT-4 leukemia was 26.7%.

In the case of `CN(C)C(=O)c1cc2cnc(Nc3ccc(-c4csc5c(=S)cc(N6CCOCC6)oc45)cc3)nc2n1C1CCCC1`, the growth in the assay on HCT-15 colon was 7.32% (active); in the assay on HT29 colon it was 5% (active); in the assay on SNB-75 CNS it was -37.4% (active); in the assay on SNB-19 CNS, 10.6%; with U251 CNS, 7.08% (active); with PC-3 prostate it was -4.89% (active). Moreover, the growth is -30.4% (active) in the assay with SK-MEL-5 melanoma; -35.8% (active) in the assay on UACC-62 melanoma; -39.8% (active) with LOX IMVI melanoma; 9.77% (active) with SK-MEL-28 melanoma; 7.93% (active) with SN12C renal; -4.43% (active) with UO-31 renal. Further, the growth with TK-10 renal is 4.82% (active); in the assay on ACHN renal, 6.64% (active); with CAKI-1 renal, 11.7%; in the assay with A498 renal, -38.2% (active); in the assay with CCRF-CEM leukemia it was 1.8% (active); with MOLT-4 leukemia, 2.85% (active).

Consider `COc1ccc2c(c1)c(C(=O)c1nc(-c3cn(C)c4ccccc34)no1)cn2C`, for which the growth in the assay with HCT-15 colon was 82.9%; with HT29 colon it was 88.8%; in the assay on SNB-75 CNS it was 108%; with SNB-19 CNS it was 92.8%; with U251 CNS, 101%; in the assay with SK-MEL-5 melanoma, 82.2%. Moreover, the growth in the assay with UACC-62 melanoma was 76.6%; in the assay on LOX IMVI melanoma it was 103%; in the assay on SK-MEL-28 melanoma, 93.4%; in the assay on SK-MEL-2 melanoma it was 101%; in the assay on EKVX NSCLC, 103%; with SN12C renal, 89.5%. For the same compound, the growth was 77.2% with UO-31 renal; 91.7% with TK-10 renal; 95.9% in the assay on ACHN renal; 94.1% in the assay with CAKI-1 renal; 87.9% in the assay on CCRF-CEM leukemia; 94.2% with MOLT-4 leukemia.

On to `COC(=O)c1nc(-c2ccccc2)oc1S(=O)(=O)N(C)CCO`, for which the growth with HCT-15 colon is 42.5%; with HT29 colon it was 35.7%; with SNB-75 CNS, 95.5%; with SNB-19 CNS, 92.3%; in the assay on U251 CNS it was 82.7%; with SK-MEL-5 melanoma, 96%. For the same compound, the growth in the assay with UACC-62 melanoma is 77.2%; in the assay with LOX IMVI melanoma it was 71.6%; with SK-MEL-28 melanoma, 69.8%; in the assay with SK-MEL-2 melanoma, 82.1%; in the assay on EKVX NSCLC it was 77.5%; with SN12C renal, 87.6%. Further, the growth in the assay on UO-31 renal was 59.2%; in the assay with TK-10 renal it was 43.9%; in the assay on ACHN renal, 49.2%; in the assay with CAKI-1 renal it was 54.7%; in the assay with A498 renal, 112%; in the assay with CCRF-CEM leukemia, 16.2%. Besides, the growth in the assay on MOLT-4 leukemia is 45.2%.

In the case of `CN1CCCc2cc(/C=C3\SC(=S)N(C(Cc4ccc(O)cc4)C(=O)O)C3=O)ccc21` (stereo not given), the growth with HCT-15 colon was 101%; in the assay with HT29 colon, 110%; in the assay with SNB-75 CNS it was 89.9%; in the assay on SNB-19 CNS, 92.2%; with U251 CNS, 94.7%; with SK-MEL-5 melanoma, 100%. In addition, the growth with UACC-62 melanoma was 93.6%; in the assay with LOX IMVI melanoma, 93.8%; in the assay with SK-MEL-28 melanoma, 113%; in the assay with SK-MEL-2 melanoma, 103%; in the assay on EKVX NSCLC it was 91.6%; in the assay on SN12C renal, 93.3%. Moreover, the growth with UO-31 renal is 79.7%; with TK-10 renal it was 102%; in the assay with ACHN renal, 103%; with CAKI-1 renal it was 89%; in the assay with A498 renal it was 87.8%; in the assay with CCRF-CEM leukemia, 106%. The growth in the assay on MOLT-4 leukemia was 103%.
